Data on 105 compounds can be found in ChEMBL document CHEMBL3988442, “University of Dundee, Small-Polar-MMV Screening Library” (2021).

The whole screen tested about 48,000 compounds, of which about 13,000 (27%) showed an effect of 50% or more. This is one part of the list.

The experiment deals with Wolbachia pipientis. Nature of the experiment: Anti-Wolbachia Cell-Based Screen. It counts as functional. Set-up: scale not given: in the data most compounds retested in dose-response had high values. The note with it: 5 µM.
`COCCO[C@H]1CCN(C(=O)c2ccno2)[C@H]1Cc1ccncc1.O=C(O)C(F)(F)F`: the “Percent Effect” value came to -8.897%.

With `COc1ccc(C2=CCN(C(=O)C3CCC3)CC2)cc1`, the “Percent Effect” value was determined as 121.8%.

Regarding `Cc1nn(C)cc1C(=O)N1CCCn2nc(CN3CC[C@H](F)C3)cc2C1`, the “Percent Effect” value worked out at 10.52%.

For the compound `CC(=O)NC(Cc1c[nH]c2cc(F)ccc12)C(=O)Nc1nonc1C` (stereo not given), the “Percent Effect” value is -8.72%.

For `Cc1ccsc1C(=O)N1CCCc2c(c(=O)n(C)n2C)C1`, the “Percent Effect” value is on record as 9.7%. `CCc1c(C)sc(NC(=O)CN2CCOCC2)c1C(=O)OC`: the “Percent Effect” value amounted to 123.3%. In the case of `COCCOc1ccc(-c2noc([C@@H]3CCCN3)n2)cn1`, the “Percent Effect” value was 7.967%. The result for `CN1CCN(c2cc(NC(=O)Cn3ccc4ccccc43)ncn2)CC1` reads -1.04%; that for `CS(=O)(=O)N1CCC(NC(=O)COc2cccc(Cl)c2)CC1`, 141.5%. For `O=C(NCC1(O)CCc2ccccc2C1)c1cccs1` (stereo not given), the “Percent Effect” value is recorded as -6.747%. The result for `Cn1cc(C(=O)NCCC(=O)N2CCCCC2)c(-c2cccnc2)n1` reads -19.31%; that for `Cc1nc(C(C)(C)NC(=O)Nc2ccncc2)no1`, -5.529%. Take `Cc1ccsc1CN(Cc1ncccc1C(=O)O)C1CC1`: the “Percent Effect” value worked out at -1.02%. In the case of `CC(=O)N1CCCN(C(=O)c2cnn(C(C)(C)C)c2C)CC1`, the “Percent Effect” value is reported as 120.5%.

`COc1cc(C)nc(N2CCN(C(=O)CCc3nccs3)CC2)n1`: the “Percent Effect” value is -2.127%. As for `CN1CCC(Cc2noc(-c3cn(Cc4ccc(F)cc4)nn3)n2)CC1`, the “Percent Effect” value is -9.878%.

For `CCOC(=O)c1c(NC(=O)C2CCN(C(C)=O)CC2)sc(C)c1CC`, the “Percent Effect” value is 114.1%. For `COc1ccc(Br)cc1NCC(=O)NC(C)(C#N)C1CC1` (stereo not given), the “Percent Effect” value is listed as 14.48%. The result for `O=C(O)c1nnn(Cc2cccc(C(F)(F)F)c2)c1-c1ccncc1` reads -2.735%; that for `O=C(NS(=O)(=O)Cc1ccc(F)cc1)C1CCOc2ccccc21` (stereo not given), -4.826%; that for `Cn1c(C(=O)N2CCc3[nH]cnc3C2C(=O)O)ccc1-c1ccccc1` (stereo not given), 10.75%. The result for `CCCC(=O)N(C)C(c1cccc(F)c1)c1ccccn1` (stereo not given) reads 104.7%; that for `CCOc1ncccc1NC(=O)N1CCCCCC1`, 3.505%.

Consider `Cc1cc(C(F)(F)F)nc(CNC(=O)C2CCCCCN2C)n1` (stereo not given), for which the “Percent Effect” value is reported as -5.462%. The result for `O=C(c1cc(C2CC2)nc2onc(-c3ccccc3)c12)N1CCOCC1` reads 3.139%.

Take `Cc1nc(C)c(C(=O)N2CCCC2c2nnc3n2CCCCC3)s1` (stereo not given): the “Percent Effect” value is recorded as 13.74%. The result for `CC(C)c1ccc(C(=O)O)cc1S(=O)(=O)Nc1ccc(=O)n(C)c1` reads -9.9%; that for `Cc1c[nH]c(CN2CCCCC2CCn2cccn2)c(C)c1=O` (stereo not given), 21.06%. `Cn1cc(Cl)cc1C(=O)N1CCCN(Cc2cccs2)CC1`: the “Percent Effect” value came to 6.765%. Take `COc1cccc(-n2cc(CN(C)C(=O)c3cnc(O)cn3)cn2)c1`: the “Percent Effect” value is on record as -3.404%. The result for `Cc1nc(COCc2nc3c(o2)CN(C(=O)c2ccc[nH]2)C3)cs1.O=C(O)C(F)(F)F` reads -0.815%. The result for `COCc1cncc2c1CCN(C(=O)c1ccsc1)C2` reads -1.861%; that for `CN(C)CCN1CCc2ncc(CN(C)Cc3ccco3)n2CC1`, 24.09%; that for `COc1c(NS(=O)(=O)c2cc(C)ccc2C)c(C)nn1C`, 9.711%. The result for `Cc1noc([C@]23COC[C@H]2CN(C(=O)CN(C)C)C3)n1.O=C(O)C(F)(F)F` reads 111.8%; that for `Cn1ccnc1CN1CCC2(CC(=O)N(c3ccc4c(c3)OCO4)C2)C1.O=C(O)C(F)(F)F` (stereo not given), -22.94%; that for `COCCc1noc(-c2ccc(=O)[nH]c2)n1`, -16.05%.

In the case of `CCN(c1ccc(C(=O)N(Cc2cnn(C)c2)C(C)C)cn1)C(C)C`, the “Percent Effect” value was -13.88%. The result for `CN(Cc1ncnn1C)C(=O)CCCn1ccc2cc(Cl)ccc21` reads 8.375%; that for `Cc1cnc(CCNC(=O)NCCOc2ncccc2Cl)s1`, -4.9%; that for `Cc1c(C(=O)NCC2CCN(Cc3ccco3)C2)[nH]c2ccccc12` (stereo not given), 19.49%. The result for `CCCN1CC2(CCN(C)CC2)CC1C(=O)NCCn1cccn1` (stereo not given) reads 6.399%; that for `CC(Nc1cccc(COCc2ccco2)c1)C(=O)NC(N)=O` (stereo not given), 118%; that for `CC(C)(C)c1ccc(C2(C(=O)NCCCS(C)(=O)=O)CC2)cc1`, -6.927%. Take `COc1ccc(CNC(=O)c2nn(C)c3c2CS(=O)(=O)CC3)cc1OC`: the “Percent Effect” value was -2.523%. In the case of `CCC[C@@H]1CN(Cc2cc3c(cc2OC)OCCO3)C[C@H]1C(=O)O`, the “Percent Effect” value is listed as -0.5486%. The result for `O=C(Cc1csc(N2CCNC2=O)n1)NCC1(c2ccccc2)CC1` reads 8.123%; that for `COCCC(=O)N1CCCC1c1csc(Nc2ccccn2)n1` (stereo not given), 105.2%; that for `Cn1cnc2cc(C(=O)N3CCC(c4ccccc4C(=O)O)C3)cnc21` (stereo not given), 0.5169%. The result for `COc1ccc(Br)c(C(=O)N2CCCC(c3nc(C)no3)C2)c1` (stereo not given) reads -8.45%; that for `CN1CC2(CCCN(Cc3cccc(CCN)c3)C2)OC1=O` (stereo not given), 105.3%.

Regarding `O=S(=O)(N1CCOCC1)N1CCc2sccc2C1`, the “Percent Effect” value is 7.177%.

Regarding `Cc1cc(CSCc2ccccn2)on1`, the “Percent Effect” value is on record as -5.175%. Consider `CCc1ccc(CN2CCN(C)C3(CCC(=O)N(CC4CC4)CC3)C2)o1` (stereo not given), for which the “Percent Effect” value came out at 1.557%. For the compound `CS(=O)(=O)NC1CCN(Cc2ccc(OCc3ccccn3)cc2)CC1`, the “Percent Effect” value turned out to be -10.21%. Regarding `CCc1cnc(CN(C(C)=O)C2CCN(CCc3ccccc3)C2)o1` (stereo not given), the “Percent Effect” value turned out to be 104.1%. The result for `COCC(=O)Nc1cnc(N2CCOCC2)nc1` reads -9.684%; that for `CNc1cc(C)nc(-c2cc(NC)nc3[nH]ccc23)n1`, 82.65%; that for `CN(C)c1nc(N)nc(CN2CCCC(c3ccccc3)CC2)n1` (stereo not given), -22.19%. The result for `COCCN1CCc2cc(C(=O)O)c(NCC3CC3)nc2CC1.O=C(O)C(F)(F)F.O=C(O)C(F)(F)F` reads 96.69%; that for `COc1cccc(OCC2CCCN(C(=O)c3cc(C)n[nH]3)C2)c1` (stereo not given), -67.83%. The result for `CSCCC(=O)NS(=O)(=O)c1ccc2c(c1)OCCO2` reads 2.619%; that for `OC1(CN2CCCC2)COCCN(c2nccs2)C1` (stereo not given), -1.349%; that for `O=C(CCNS(=O)(=O)c1ccccc1)N1CCOC(c2ccccc2)C1` (stereo not given), 1.988%.

Regarding `Cc1nc(C2CCCN2CCCS(=O)(=O)N(C)C)no1` (stereo not given), the “Percent Effect” value turned out to be -21.09%. The result for `CC(NC(=O)Cc1cccs1)c1nnc2n1CCC2` (stereo not given) reads 95.59%; that for `CCOCCCC(=O)N1CCCC1c1nc(-c2ccccc2F)c[nH]1` (stereo not given), -5.002%. In the case of `CN1CCOCC2(CCN(Cc3ccc[nH]3)CC2)C1.O=C(O)C(F)(F)F.O=C(O)C(F)(F)F`, the “Percent Effect” value amounted to -3.282%.

Regarding `CCCN1CCC(Cc2nc(CN3CCN(C)CC3)no2)CC1`, the “Percent Effect” value is -14.74%. The result for `CN(Cc1nc(C(F)(F)F)cs1)C(=O)CCc1ccccn1` reads 104.8%; that for `O=C(NCCc1cccnc1)C1CCCN(Cc2ccco2)C1` (stereo not given), -20.69%; that for `CN(CCC#N)C(=O)CSc1cc(F)ccc1F`, 10.19%. On to `Cn1ccnc1CNC1CCCN(Cc2noc(C3CC3)n2)C1` (stereo not given), for which the “Percent Effect” value is -20.64%. The result for `CCCc1nc(NCCCO)c2c(n1)c(C)nn2CC` reads 2.078%; that for `O=C(O)C(F)(F)F.O=C(O)C(F)(F)F.c1cc(CN2CC[C@@H]3[C@@H](CO[C@H]3CN3CCOCC3)C2)cs1`, 92.79%; that for `COc1ccc(CN2CCCCC2c2n[nH]cc2-c2cc(C)no2)cc1.Cl` (stereo not given), 84.19%. Take `O=C(c1coc2ccccc12)N1CCCC(O)(CO)CC1` (stereo not given): the “Percent Effect” value is -11.92%.

Consider `Cc1nc(C)n(CC2CCCN(CCC(=O)N3CCOCC3)C2)n1` (stereo not given), for which the “Percent Effect” value amounted to 132.9%. For `O=C(CC1CCCCC1)N1CCC(O)(C(F)(F)F)C1` (stereo not given), the “Percent Effect” value is on record as -0.05196%. The result for `CC(C)(C)c1ccc(-c2n[nH]c3c2CN(CC2CCOC2)CC3)cc1` (stereo not given) reads 5.17%; that for `CCc1ncc2c(n1)CN(C(=O)COC)C2`, 5.323%; that for `CCN1Cc2ccccc2N(C(=O)C2CCC2)CCC1=O`, 94.47%. The result for `COC(=O)C1CN(Cc2ccn(-c3ccc(F)cc3)n2)CCO1` (stereo not given) reads -3.694%; that for `CN1CCc2c(sc3c2C(=O)NC(/C=C/c2ccccc2)N3)C1` (stereo not given), 102.8%; that for `CC(C)c1nccn1C(C)C(=O)N1CCN(c2cnccn2)CC1` (stereo not given), 8.025%. The result for `COC(=O)c1cc(NCc2cscn2)ccc1C` reads 4.935%; that for `Cc1noc(C2CCC3(CCN(C(=O)c4cnccn4)CC3)O2)n1` (stereo not given), 108.3%; that for `Cn1ccc(C2CCCCN2C(=O)c2cccc(Cn3cccn3)c2)n1` (stereo not given), -10.23%.

`CNC(=O)[C@@H]1CCO[C@@H]2CCN(CCc3ccccc3)C[C@H]21.O=C(O)C(F)(F)F`: the “Percent Effect” value was 100.2%. The result for `CC1CCN(c2ncc(C#N)c(N)n2)CC1` reads 102.6%; that for `CNC(=O)c1cccnc1N1CCN(Cc2ccccc2)C(CCO)C1` (stereo not given), -3.747%. The result for `CCc1ccc(-c2nn3c(nc2=O)-c2ccccc2NC3C(=O)O)cc1` (stereo not given) reads -8.075%; that for `CCN1CCOCC2(CCCN(C(=O)c3ccccc3F)C2)C1.O=C(O)C(F)(F)F` (stereo not given), 106.1%; that for `CCN(CC)c1ncc2c(c1C(=O)O)CCN(C1CCOC1)C2.O=C(O)C(F)(F)F` (stereo not given), 12.85%. As for `O=S(=O)(NC1CCC2(CC1)OCCO2)c1ccccc1Br`, the “Percent Effect” value amounted to -6.742%. For the compound `COc1ccc(F)c(F)c1CN1CCN(CC(C)C)C(=O)C1C` (stereo not given), the “Percent Effect” value is reported as 1.65%. The result for `CC(C)[C@@H](CO)Nc1cc(-c2cn[nH]c2)ncn1` reads 127.6%; that for `O=C(NC[C@H]1OC[C@@H]2CCN(c3ccccn3)C[C@@H]21)c1ccco1`, -8.109%; that for `CC(C)CC(C#N)NC(=O)COC1CCCCC1` (stereo not given), -4.996%.

With `O=C(NCCNc1ncccn1)C1CC(=O)N(CC(F)(F)F)C1` (stereo not given), the “Percent Effect” value is reported as 1.939%.

In the case of `Cc1ccc(NCc2cccc3cn[nH]c23)cc1OC1CCOC1` (stereo not given), the “Percent Effect” value was 0.01014%. The result for `COc1ncccc1CNC(=O)NC1CCCOc2ccccc21` (stereo not given) reads 119.2%. The result for `Cn1ccnc1CN1CCC2(CC1)CC(N1CCCC1)c1ccccc12` (stereo not given) reads 116.8%; that for `O[C@H]1Cc2ccccc2[C@H]1Nc1ncccc1C(F)(F)F`, -3.306%. The result for `CCc1cc(C(=O)N2CCCC(c3cc(=O)nc4n3CCC4)C2)no1` (stereo not given) reads 113.8%.
